PubChem BioAssay (NCI)
This is part of a sample that, as a whole, favours compounds with a hit. Of some 79,000 tested, about 15% had one in any assay. Activity calls are given as the source filed them. No stated cut-off is given here; in the data, active means growth inhibition above about 70%; inactive means the rest.

Experiments:
[1] = NCI Yeast Anticancer Drug Screen. Data for the rad50 strain (AID 155);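 further: 0% = growth of vehicle-only cultures of the same strain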; conditions: S. cerevisiae rad50 strain growth inhibition; at 50.0 µM; active compounds read high
Summary of the method: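 Genetically altered yeast (DNA repair pathway); compound treatment; growth inhibition vs vehicle ctrl.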

[2] = NCI Yeast Anticancer Drug Screen. Data for the mec2-1 strain (AID 157); conditions: S. cerevisiae mec2-1 strain, at 50.0 µM, active compounds read high
Summary of the method: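 Strain: mec2-1 (DNA repair/cell cycle alteration). Compound exposure, then growth measured; inhibition expressed relative to vehicle.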

[3] = NCI Yeast Anticancer Drug Screen. Data for the sgs1 mgt1 strain (AID 161);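 further: 0% = growth of cultures given vehicle only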; conditions: S. cerevisiae sgs1 mgt1 strain, at 50.0 µM, active compounds read high
Summary of the method: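 Mutant yeast exposed to compound; growth scored against vehicle-only wells.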

[4] = NCI Yeast Anticancer Drug Screen. Data for the cln2 rad14 strain (AID 165);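 further: 0% = growth equal to vehicle treated cultures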; conditions: S. cerevisiae cln2 rad14 strain, at 50.0 µM, active compounds read high
Summary of the method: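 Compounds are applied to the cln2 rad14 yeast strain, and growth is then compared with that of vehicle-treated cultures to give inhibition.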

[5] = NCI Yeast Anticancer Drug Screen. Data for the bub3 strain (AID 167); conditions: S. cerevisiae bub3 mutant strain, at 50.0 µM, active compounds read high
Summary of the method: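 Yeast carrying a defined mutation is treated with each compound, and growth is compared with that of vehicle-exposed cells to give inhibition.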

[6] = NCI Yeast Anticancer Drug Screen. Data for the mlh1 rad18 strain (AID 175); conditions: S. cerevisiae mlh1 rad18 strain growth inhibition; at 50.0 µM; active compounds read high
Summary of the method: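 Read-out is yeast growth inhibition, calculated against vehicle-only controls. The compound was applied to a strain engineered with DNA damage repair alterations.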

Measured: growth inhibition

C1CCC(NCCNC2CCCCC2)CC1
inactive: [1] 11.8% | [2] -16.9% | [3] 5.5% | [4] 18.6% | [5] -2.8% | [6] 10.3%

CCCCCCCCCCCc1cc(=O)n(-c2cc(Cl)ccc2Cl)n1C
active: [1] 99.1% | [2] 99.3% | [3] 99.5% | [4] 98.7% | [5] 99% | [6] 99.2%

Nc1ccc(O)c(N)c1
inactive: [1] 35.1% | [2] 23.5% | [3] 26.6% | [4] 13.9% | [5] -8% | [6] 31.4%

Cc1cc(C)c2c(ccc3ccccc32)n1
inactive: [1] -43.9% | [2] -21.4% | [3] -23.4% | [4] -5.75% | [5] -19.9% | [6] -33.5%

S=C(Cc1cccnc1)N1CCOCC1
inactive: [1] -7.85% | [2] 41.5% | [3] 8.2% | [4] -27.9% | [5] 5.15% | [6] 45.5%

O=CC(CO)CC(C=O)n1cnc2c(=O)[nH]cnc21 (stereo unspecified)
inactive: [1] -11.2% | [2] -16.1% | [3] -15.2% | [4] 2.55% | [5] -9.45% | [6] 1.95%

COC(=O)C1CC(=C(C)C)CCC1=O (stereo unspecified)
inactive: [1] 11.1% | [2] 2.15% | [3] 0.4% | [4] 11.2% | [5] 8.7% | [6] -1.7%

CCC1(C)C(=O)SC(=S)N1C (stereo unspecified)
inactive: [1] 4.4% | [2] -0.2% | [3] -4.9% | [4] -8.4% | [5] -0.7% | [6] 5.6%

COc1ccc2nc(Cl)sc2c1
inactive: [1] 32.4% | [2] -17.6% | [3] 41.4% | [4] 21.4% | [5] 42.1% | [6] 13.6%

Clc1ccccc1NCSC1=NCCS1
inactive: [1] 5.95% | [2] -15.8% | [3] 3.9% | [4] -19.6% | [5] -3.85% | [6] 20.8%

CNC(=O)SCC(N)C(=O)O (stereo unspecified)
inactive: [1] 1.25% | [2] -4.85% | [3] -8.3% | [4] -16.4% | [5] -0.9% | [6] 2%

NC(CSC(c1ccccc1)(c1ccccc1)c1ccccc1)C(=O)OC(c1ccccc1)c1ccccc1 (stereo unspecified)
inactive: [1] 19.3% | [2] -7% | [3] 29.6% | [4] -44.5% | [5] -18.7% | [6] 22.2%

N#Cc1[nH]nc2nc[nH]c(=O)c12
inactive: [1] -16.3% | [2] -14.8% | [3] -10.8% | [4] -9.95% | [5] 3.9% | [6] 4.85%

Cc1ccc(S(=O)(=O)N/N=C2/CC3CCC4CC2CC34)cc1 (stereo unspecified)
inactive: [1] -51% | [2] -0.6% | [3] -35.2% | [4] -25% | [5] 12.9% | [6] -10.1%

COC1=CC(=O)C(Cc2ccc3c(c2)OCO3)=CC1=O
inactive: [1] 13.2% | [2] 24.6% | [3] 15.7% | [4] -9.45% | [5] 3.1% | [6] 34.5%

CC(C)(C)C(=O)Cn1nnnc1C(=O)C(C)(C)C
inactive: [1] -10.7% | [2] -35.5% | [3] -15.8% | [4] -36.9% | [5] -5.85% | [6] -19.4%

CC(C)C1OCCOCCO1
inactive: [1] 9.45% | [2] -12.1% | [3] -18.5% | [4] -21.5% | [5] -9.4% | [6] 9.45%

CC(=O)Nc1ccc(C(C#N)C(C#N)c2ccccc2)cc1 (stereo unspecified)
inactive: [1] -1.5% | [2] 8.75% | [3] -0.1% | [4] -68.3% | [5] 11.8% | [6] -2.55%

O=C1CSC(=S)N1c1ccccc1
inactive: [1] 2.2% | [2] -3.8% | [3] -3.6% | [4] -4.75% | [5] 0.8% | [6] 2.9%

COc1cc(/C=C(\C)c2ccc3c(c2)OCO3)cc(OC)c1OC
inactive: [1] 15% | [2] 12.6% | [3] 35% | [4] 5.15% | [5] 12.8% | [6] -5.85%

CC(C)=C/C(CC(O)(C(F)(F)F)C(F)(F)F)=N\O
inactive: [1] -17.2% | [2] 4.45% | [3] -6.5% | [4] 18.4% | [5] -15.8% | [6] -13.3%

O=C(Oc1cccc2ccccc12)c1cccnc1
inactive: [1] -1.45% | [2] -2% | [3] 6.4% | [4] -38% | [5] 19.7% | [6] 31.3%

Cc1ccc([N+](=O)[O-])c(P(=O)(O)O)c1
inactive: [1] 12.6% | [2] 13% | [3] -14.7% | [4] -3.45% | [5] 3.4% | [6] -12.2%

COc1ccc(Nc2cc(N)nc(N)n2)c(=S)[nH]1
inactive: [1] 0.05% | [2] -2.85% | [3] -5.15% | [4] 1.75% | [5] 3.05% | [6] -0.95%

Cn1c(=O)cc2n(C)c3ccccc3n2c1=O
inactive: [1] 33.1% | [2] 18.6% | [3] 1.2% | [4] -5.9% | [5] 6.2% | [6] 5.8%

c1ccc(C[n+]2cccc3ccccc32)cc1
inactive: [1] 1.75% | [2] -29.6% | [3] -7.1% | [4] 6.25% | [5] -1.95% | [6] -12.2%

C=CCOc1ccccc1C
inactive: [1] -21.9% | [2] -29.9% | [3] -0.85% | [4] 8.1% | [5] -21.7% | [6] -14.9%

COc1ccc(C(C)c2cc3c(cc2OCCO)OCO3)cc1 (stereo unspecified)
inactive: [1] 8.35% | [2] 6.7% | [3] 44.3% | [4] 18.1% | [5] 41.8% | [6] 45.7%

CCNC(=O)C1Cc2ccccc2N(CC)C1 (stereo unspecified)
inactive: [1] -13.4% | [2] -6.65% | [3] -0.75% | [4] -12.2% | [5] -1.9% | [6] 2.75%

CNC(=O)CCCCC(=O)NC
inactive: [1] -5.65% | [2] -7.9% | [3] -2.7% | [4] 6.15% | [5] -10.8% | [6] -19.2%

CN(C=O)c1c(F)cc(C(=O)O)cc1F
inactive: [1] 3.05% | [2] 4.1% | [3] -3.3% | [4] 4.1% | [5] -6.65% | [6] 8.15%

CC1CC(=O)CCC2(C)C(OC(C)(C)C)CCC12 (stereo unspecified)
inactive: [1] 14.7% | [2] -1.75% | [3] -5.75% | [4] 9.15% | [5] 33.2% | [6] 21.1%

Brc1cc(Br)c(Br)cc1Br
inactive: [1] 6.1% | [2] 5.7% | [3] 8.6% | [4] 13.8% | [5] -3.65% | [6] 12.3%

N#CC(NCCc1ccccc1)c1ccccc1 (stereo unspecified)
inactive: [1] 2.45% | [2] -3.1% | [3] -32.8% | [4] -20.1% | [5] -56.7% | [6] -3.95%

Cc1cc2c(cc1Cl)SC(NNC(=O)c1ccncc1)=NS2(=O)=O
inactive: [1] -42.5% | [2] -39.8% | [3] -45.9% | [4] -32.4% | [5] -63.4% | [6] -9.4%

Cc1ccc(NC(=O)CC2SC(=Nc3cccc(Cl)c3C)NC2=O)cc1 (stereo unspecified)
inactive: [1] 30.9% | [2] 27.9% | [3] 41.5% | [4] 28.7% | [5] 26.1% | [6] 11%

CCOC(=O)CCCCC(N)=O
inactive: [1] -4.3% | [2] -7.6% | [3] -15.7% | [4] 1.15% | [5] 11.4% | [6] 2.7%

CN(C=O)c1ccc2c(c1)C(=O)c1ccccc1-2
inactive: [1] 11.7% | [2] 2.1% | [3] 0.1% | [4] 4.2% | [5] -0.3% | [6] 9.55%

O=C(O)CCBr
inactive: [1] 8.1% | [2] -10.1% | [3] 44.5% | [4] 0% | [5] 6.5% | [6] 43.8%

CCOC(=O)\C(C#N)=C/C=C(C)/C(C)=C/Nc1ccc([N+](=O)[O-])cc1[N+](=O)[O-]
inactive: [1] 10.9% | [2] 7.85% | [3] -18.4% | [4] -5.2% | [5] 0.8% | [6] 22.6%

CCCCCCCCN(CCCCCCCC)CC(O)c1ccc2c(c1)Sc1ccccc1O2 (stereo unspecified)
active: [1] 96.7% | [2] 98.2% | [3] 97.5% | [4] 97.1% | [5] 97.1% | [6] 98%
